From PubChem BioAssay (NCATS)
Records with an inconclusive call do not appear. Active and inactive are the calls of the source. The call rests on the fitted dose curve; in most records, active means well fitted inhibition curve with a large enough effect; inconclusive means small, poorly fitted or top-dose-only effect; inactive means flat fitted curve, though single readings scatter.

How the values were obtained:
P93_24 = experiment: qHTS profiling for inhibitors of Plasmodium falciparum proliferation (AID 504749); further: potency means the concentration at half of the fitted maximal effect; details: P. falciparum in erythrocytes, SYBR Green DNA, 72 h; series mostly up to 28.7 µM
Method in brief: (§1)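 SYBR Green fluorescence (ex 485 nm, em 535 nm) reports parasite DNA after 72 h compound exposure of infected red cells at 0.3% parasitemia, 2.5% hematocrit; signal normalized to 0.29 uM artemisinin and vehicle wells.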

P94_40 = experiment: as above; details: P. falciparum in erythrocytes, SYBR Green DNA, 72 h; series mostly up to 28.7 µM
Method in brief: as §1

PAD = experiment: as above; details: P. falciparum in erythrocytes, SYBR Green DNA, 72 h; series mostly up to 28.7 µM
Method in brief: as §1

PC15 = experiment: as above; details: P. falciparum in erythrocytes, SYBR Green DNA, 72 h; series mostly up to 28.7 µM
Method in brief: as §1

PC26 = experiment: as above; details: P. falciparum in erythrocytes, SYBR Green DNA, 72 h; series mostly up to 28.7 µM
Method in brief: as §1

PC49 = experiment: as above; details: P. falciparum in erythrocytes, SYBR Green DNA, 72 h; series mostly up to 28.7 µM
Method in brief: as §1

SC27B = experiment: as above; details: P. falciparum in erythrocytes, SYBR Green DNA, 72 h; series mostly up to 28.7 µM
Method in brief: as §1

TAB109 = experiment: as above; details: P. falciparum in erythrocytes, SYBR Green DNA, 72 h; series mostly up to 28.7 µM
Method in brief: as §1

TAB113 = experiment: as above; details: P. falciparum in erythrocytes, SYBR Green DNA, 72 h; series mostly up to 28.7 µM
Method in brief: as §1

TAB165 = experiment: as above; details: P. falciparum in erythrocytes, SYBR Green DNA, 72 h; series mostly up to 28.7 µM
Method in brief: as §1

W2 = experiment: as above; details: P. falciparum in erythrocytes, SYBR Green DNA, 72 h; series mostly up to 28.7 µM
Method in brief: as §1

CRL-7250 = normal cell line; experiment: Cytotoxic Profiling of Annotated Libraries Using Quantitative High-Throughput Screening (AID 1296008); details: Five cell lines viability, CellTiter-Glo ATP luminescence, 48-72 h; hits give low values; on max response: on the % scale 0 is the no-effect control and ±100 the full control effect
Method in brief: (§2)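 Cells exposed to compounds for 48 or 72 hr at 37 degrees Celsius. Viability read as ATP-coupled luminescence with CellTiter-Glo after 10 min at room temperature.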

HEK293 = experiment: as above; details: Five cell lines viability, CellTiter-Glo ATP luminescence, 48-72 h; hits give low values
Method in brief: as §2

HaCat [1] = experiment: as above; details: Five cell lines viability, CellTiter-Glo ATP luminescence, 48-72 h; hits give low values
Method in brief: as §2

KB-3-1 = experiment: as above; details: Five cell lines viability, CellTiter-Glo ATP luminescence, 48-72 h, hits give low values
Method in brief: as §2

NIH3T3 = experiment: as above; details: Five cell lines viability, CellTiter-Glo ATP luminescence, 48-72 h; hits give low values
Method in brief: as §2

HACAT [2] = experiment: qHTS assay to identify novel small-molecules to repurpose for Merkel cell carcinoma treatment (AID 1296009); details: MCC and control cell lines, CellTiter-Glo viability, 72 h; at 44.8 µM (top of the series) unless noted
Method in brief: (§3)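 CellTiter-Glo luminescence after 72 hr compound exposure at 37 degree celsius gave cell viability. Libraries NPC and MIPE were run as 8- and 11-point dose responses; RLUs normalized to DMSO (negative) and no-cell (cytotoxicity) controls.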

MCC-13 = experiment: as above; details: MCC and control cell lines, CellTiter-Glo viability, 72 h; series mostly up to 46 µM
Method in brief: as §3

MCC-26 = experiment: as above; details: MCC and control cell lines, CellTiter-Glo viability, 72 h; series mostly up to 46 µM
Method in brief: as §3

HEK293T = experiment: as above; details: MCC and control cell lines, CellTiter-Glo viability, 72 h; at 44.8 µM (top of the series) unless noted
Method in brief: as §3
Further: nearly all actives have a fitted effect of over 60% in size.

CCOC(=O)c1cccnc1
inactive: Potency (P93_24) | Potency (P94_40) | Potency (PAD) | Potency (PC15) | Potency (PC26) | Potency (PC49) | Potency (SC27B) | Potency (TAB109) | Potency (TAB113) | Potency (TAB165) | Potency (W2) | max response (CRL-7250) -2.26% | max response (HEK293) -0.734% | outcome (HaCat [1]) | max response (KB-3-1) 2.38% | max response (NIH3T3) 2.73% | outcome (HACAT [2]) | outcome (MCC-13) | outcome (MCC-26)

O=C(O)c1ccccc1OP(=O)(O)O
inactive: Potency (P93_24) | Potency (P94_40) | Potency (PAD) | Potency (PC15) | Potency (PC26) | Potency (PC49) | Potency (SC27B) | Potency (TAB109) | Potency (TAB113) | Potency (TAB165) | Potency (W2) | max response (CRL-7250) 3.34% | max response (HEK293) 2.49% | outcome (HaCat [1]) | max response (KB-3-1) 12.4% | max response (NIH3T3) 3.2% | outcome (HACAT [2]) | outcome (MCC-13) | outcome (MCC-26)

CC(N)CCCC(C)(C)O (stereo not given)
inactive: Potency (P93_24) | Potency (P94_40) | Potency (PAD) | Potency (PC15) | Potency (PC26) | Potency (PC49) | Potency (SC27B) | Potency (TAB109) | Potency (TAB113) | Potency (TAB165) | Potency (W2) | max response (CRL-7250) -9.12% | max response (HEK293) -17.6% | outcome (HaCat [1]) | max response (KB-3-1) 2.21% | outcome (NIH3T3) | outcome (HACAT [2]) | outcome (MCC-13)

CC(CN(C)C)C(C)(O)Cc1ccc(Cl)cc1 (stereo not given)
inactive: Potency (PAD) | Potency (PC15) | outcome (CRL-7250) | max response (HEK293) 3.34% | outcome (HaCat [1]) | max response (KB-3-1) 6.05% | outcome (NIH3T3) | outcome (HACAT [2]) | outcome (MCC-13)
active: Potency (W2) 2.39 µM

CCCNC(C)(C)COC(=O)c1ccccc1
inactive: Potency (P93_24) | Potency (P94_40) | Potency (PAD) | Potency (PC15) | Potency (PC49) | Potency (SC27B) | Potency (TAB109) | Potency (TAB113) | Potency (TAB165) | max response (CRL-7250) -0.75% | max response (HEK293) 3.12% | outcome (HaCat [1]) | max response (KB-3-1) 0.448% | max response (NIH3T3) 4.95% | outcome (HACAT [2]) | outcome (MCC-13) | outcome (MCC-26)

CN(C/C=C/C#CC(C)(C)C)Cc1cccc2ccccc12
inactive: Potency (P93_24) | Potency (PAD) | Potency (PC15) | Potency (PC26) | Potency (PC49) | Potency (SC27B) | Potency (TAB109) | Potency (TAB113) | Potency (TAB165) | max response (CRL-7250) -11.8% | max response (HEK293) -4.51% | outcome (HaCat [1]) | max response (KB-3-1) -0.279% | max response (NIH3T3) 2.57% | outcome (HACAT [2]) | outcome (MCC-13) | outcome (MCC-26)

O=C1c2cccc(O)c2C(=O)c2c(O)cccc21
inactive: Potency (P93_24) | Potency (P94_40) | Potency (PAD) | Potency (PC15) | Potency (PC26) | Potency (PC49) | Potency (SC27B) | Potency (TAB109) | Potency (TAB113) | Potency (TAB165) | max response (CRL-7250) -1.24% | max response (HEK293) -0.119% | outcome (HaCat [1]) | max response (KB-3-1) 2.38% | max response (NIH3T3) -0.518% | outcome (HACAT [2]) | outcome (MCC-13)

OCCN1C[C@H](O)[C@@H](O)[C@H](O)[C@H]1CO
inactive: max response (CRL-7250) 0.57% | outcome (HEK293) | max response (HaCat [1]) -0.066% | max response (KB-3-1) 4.48% | max response (NIH3T3) -3.52% | outcome (HEK293T) | outcome (MCC-13) | outcome (MCC-26)

Cc1cccc(C(=O)O)c1O
inactive: Potency (P93_24) | Potency (P94_40) | Potency (PAD) | Potency (PC15) | Potency (PC26) | Potency (PC49) | Potency (SC27B) | Potency (TAB109) | Potency (TAB113) | Potency (TAB165) | Potency (W2) | max response (CRL-7250) -0.667% | max response (HEK293) -2.23% | outcome (HaCat [1]) | max response (KB-3-1) 2.2% | outcome (NIH3T3) | outcome (HACAT [2]) | outcome (MCC-13)

COc1ccc(C(=O)NCc2ccc(OCCN(C)C)cc2)cc1OC
inactive: Potency (P93_24) | Potency (P94_40) | Potency (PAD) | Potency (PC15) | Potency (PC26) | Potency (PC49) | Potency (SC27B) | Potency (TAB109) | Potency (TAB113) | Potency (TAB165) | Potency (W2) | outcome (CRL-7250) | max response (HEK293) -0.933% | outcome (HaCat [1]) | max response (KB-3-1) 3.28% | max response (NIH3T3) -3.79% | outcome (HACAT [2]) | outcome (MCC-13)

CCOC(=O)[C@H](CCc1ccccc1)N[C@@H](C)C(=O)N1Cc2cc(OC)c(OC)cc2C[C@H]1C(=O)O
inactive: outcome (CRL-7250) | outcome (HEK293) | max response (HaCat [1]) 2.61% | max response (KB-3-1) -3.37% | max response (NIH3T3) 2.92% | outcome (HEK293T) | outcome (MCC-13) | outcome (MCC-26)

CN1CCN(C(=O)C2CCCCC2)CC1
inactive: Potency (P93_24) | Potency (P94_40) | Potency (PAD) | Potency (PC15) | Potency (PC26) | Potency (PC49) | Potency (SC27B) | Potency (TAB109) | Potency (TAB113) | Potency (TAB165) | Potency (W2) | outcome (CRL-7250) | max response (HEK293) -2.32% | outcome (HaCat [1]) | max response (KB-3-1) -4.36% | max response (NIH3T3) -7.73% | outcome (HACAT [2]) | outcome (MCC-13)

Cc1cc(OI)c(C(C)C)cc1-c1cc(C(C)C)c(OI)cc1C
inactive: outcome (CRL-7250) | max response (HEK293) 2.3% | outcome (HaCat [1]) | max response (KB-3-1) 12.2% | max response (NIH3T3) -2.54% | outcome (HACAT [2]) | outcome (MCC-13) | outcome (MCC-26)
active: Potency (P94_40) 11.2 µM | Potency (PC15) 11.2 µM | Potency (TAB113) 10 µM | Potency (W2) 6.01 µM

O=C(O)COC(=O)Cc1ccccc1Nc1c(Cl)cccc1Cl
inactive: Potency (P94_40) | Potency (PAD) | Potency (PC15) | Potency (PC26) | Potency (PC49) | Potency (SC27B) | Potency (TAB109) | Potency (TAB113) | Potency (TAB165) | Potency (W2) | outcome (CRL-7250) | max response (HEK293) -1.3% | outcome (HaCat [1]) | max response (KB-3-1) 5.03% | max response (NIH3T3) 1.68% | outcome (HACAT [2]) | outcome (MCC-13) | outcome (MCC-26)

CC(=O)OCC(COC(C)=O)OC(C)=O
inactive: Potency (P93_24) | Potency (P94_40) | Potency (PAD) | Potency (PC15) | Potency (PC26) | Potency (PC49) | Potency (SC27B) | Potency (TAB109) | Potency (TAB113) | Potency (TAB165) | Potency (W2) | max response (CRL-7250) -1.86% | max response (HEK293) -3.97% | outcome (HaCat [1]) | max response (KB-3-1) 8.48% | outcome (NIH3T3) | outcome (HACAT [2]) | outcome (MCC-13)
